According to PubChem BioAssay (NCATS):
Inconclusive results are not listed. Entries that show only a call come without a potency. Calls of active or inactive are those of the source. Unless noted, calls come from the whole dose curve; as a rule, active = well fitted curve in the direction sought with a large enough effect; inconclusive = small, poorly fitted or top-dose-only effect, or another doubt; inactive = no such curve, though single readings can be large; an effect the other way counts as inactive or inconclusive.

Assays:
[1] = Cytometry Cell-Based qHTS for Inhibitors of the mTORC1 Signaling Pathway in MEF cells (AID 2668);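 note: Tsc2-/- p53-/- mouse embryonic fibroblasts stably re-expressing wild-type Tsc2; percent cells positive for phospho-rpS6 Ser235/236 relative to propidium iodide stain; series mostly up to about 38 µM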
Method in brief: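 MEFs (Tsc2-/-, p53-/- stably expressing WT Tsc2) treated 24 h at 37 degree Celsius, fixed, stained with Alexa-488 anti-phospho-rpS6 Ser235/236 and propidium iodide; Acumen laser scanning. Reported as % positive cells, phospho-S6 normalized to PI.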

[2] = Validation screen for small molecules that induce DNA re-replication in MCF 10A normal breast cells (AID 463097); note: nearly all actives have a fitted effect of over 60% in size; note: potency is the fitted concentration of half-maximal effect
Method in brief: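 MCF 10A cells exposed to compound 48 hr at 37 C, 5% CO2, then Hoechst-stained 40 min. Laser-scanning imaging of nuclear DNA content (405 nm ex, 500-530 nm em); re-replication scored as rise in nuclei with elevated fluorescence intensity.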

[3] = biological target: Ubiquitin carboxyl-terminal hydrolase 2 (Homo sapiens) (UniProt O75604); experiment: qHTS Validation Assay for Inhibitors of Ubiquitin-specific Protease USP2a Using CHOP2 as the Reporter (AID 463106)
Sequence of Ubiquitin carboxyl-terminal hydrolase 2 (Homo sapiens) (O75604 whole entry, looked up): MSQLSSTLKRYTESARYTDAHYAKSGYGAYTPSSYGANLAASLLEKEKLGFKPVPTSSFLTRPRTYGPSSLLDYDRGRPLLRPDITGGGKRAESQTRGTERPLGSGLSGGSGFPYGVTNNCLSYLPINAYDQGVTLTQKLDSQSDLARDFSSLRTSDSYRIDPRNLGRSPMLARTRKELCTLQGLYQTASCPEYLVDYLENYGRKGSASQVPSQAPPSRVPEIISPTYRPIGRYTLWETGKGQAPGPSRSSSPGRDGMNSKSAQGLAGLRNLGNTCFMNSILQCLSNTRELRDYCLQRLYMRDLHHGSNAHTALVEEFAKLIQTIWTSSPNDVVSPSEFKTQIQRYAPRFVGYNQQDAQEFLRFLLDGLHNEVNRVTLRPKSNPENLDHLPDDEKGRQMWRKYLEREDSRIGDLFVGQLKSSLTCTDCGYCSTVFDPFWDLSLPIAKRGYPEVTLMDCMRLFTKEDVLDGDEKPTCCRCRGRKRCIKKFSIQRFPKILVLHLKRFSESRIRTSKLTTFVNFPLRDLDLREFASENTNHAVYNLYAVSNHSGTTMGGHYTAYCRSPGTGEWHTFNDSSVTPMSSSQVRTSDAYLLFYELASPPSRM
Method in brief: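 Inhibition is expressed relative to NEM as the full-inhibition control, with concentration-response curves classed by fit quality, magnitude and activity. Enzyme (USP2 core, 10nM) meets 25nM Ub-CHOP2 after compound preincubation; readings are taken at 60min.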

[4] = biological target: DNA polymerase III PolC-type (Bacillus subtilis (strain 168)) (UniProt P13267); experiment: qHTS Validation Assay for the Inhibitors of DNA Replication in Gram-Positive Bacteria (AID 485295); note: potency is the fitted concentration of half-maximal effect
Method in brief: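 Reconstituted B. subtilis Pol III holoenzyme (PolC, beta clamp, SSB, primase) preincubated with compound, then M13Gori single-stranded circular template with dNTPs/NTPs added; room temperature reaction. Stopped with EDTA/PicoGreen; dsDNA fluorescence read, EDTA as full-inhibition control.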

[5] = biological target: Tumor susceptibility gene 101 protein (Homo sapiens) (UniProt Q99816); experiment: qHTS Validation Assay for Iinhibitors of HIV-1 Budding by Blocking the Interaction of PTAP/TSG101 (AID 485342; calls by dose curve)
Sequence of Tumor susceptibility gene 101 protein (Homo sapiens) (Q99816 whole entry, looked up, the tested form may be a part): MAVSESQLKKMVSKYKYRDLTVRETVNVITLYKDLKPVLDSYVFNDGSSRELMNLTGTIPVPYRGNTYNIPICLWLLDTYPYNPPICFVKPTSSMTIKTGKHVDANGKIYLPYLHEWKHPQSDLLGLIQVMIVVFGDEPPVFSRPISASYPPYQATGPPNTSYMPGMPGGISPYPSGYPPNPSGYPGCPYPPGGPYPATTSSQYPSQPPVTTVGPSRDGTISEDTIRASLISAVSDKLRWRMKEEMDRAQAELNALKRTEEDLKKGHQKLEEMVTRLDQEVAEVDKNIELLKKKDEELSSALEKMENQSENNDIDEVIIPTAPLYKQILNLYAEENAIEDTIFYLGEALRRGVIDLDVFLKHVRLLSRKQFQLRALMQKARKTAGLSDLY
Method in brief: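 Tsg101 binding domain (10 uM) with FITC-labeled PTAP peptide (50 nM) in HEPES pH 7.5 buffer, 20 min at r.t. with compounds. Binding measured by fluorescence polarization.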

[6] = qHTS Validation Assay to Find Inhibitors of Chronic Active B-Cell Receptor Signaling (AID 485345; active = well fitted curve in the direction sought with a large enough effect in the main read-out, with a control signal flat, not every such curve was filed as active)
Method in brief: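 TMD8 ABC-DLBCL cells with dox-inducible green luciferase–IκBα fusion and red native luciferase; compounds 46 uM–3 nM, 4 h at 37C with doxycycline in 0.5% FBS IMDM. Green/red ratio normalized to basal and 10 uM MG-132.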

[7] = biological target: Beta-2 adrenergic receptor (Homo sapiens) (UniProt P07550); experiment: qHTS validation assay of beta-arrestin-biased ligands of beta2-adrenergic receptor (AID 485366)
Sequence of Beta-2 adrenergic receptor (Homo sapiens) (P07550 whole entry, looked up): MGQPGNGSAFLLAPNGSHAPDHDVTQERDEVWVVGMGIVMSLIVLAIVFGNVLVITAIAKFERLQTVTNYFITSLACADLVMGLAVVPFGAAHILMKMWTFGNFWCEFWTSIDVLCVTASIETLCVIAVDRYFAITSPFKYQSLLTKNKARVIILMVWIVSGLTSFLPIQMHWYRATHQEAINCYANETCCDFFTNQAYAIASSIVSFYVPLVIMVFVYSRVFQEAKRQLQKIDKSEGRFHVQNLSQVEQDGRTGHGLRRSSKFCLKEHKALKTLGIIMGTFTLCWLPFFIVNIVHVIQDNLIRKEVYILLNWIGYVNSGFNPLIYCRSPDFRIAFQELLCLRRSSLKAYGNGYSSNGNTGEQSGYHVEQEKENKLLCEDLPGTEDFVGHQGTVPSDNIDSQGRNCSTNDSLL
Method in brief: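 qHTS, Tango cells, 1500 cells/well, DMEM + 1% FBS. Cpd 18 hr at 37 degrees C. Luciferin/ATP/CoA detection mix, 15 min RT, luminescence read. %Activity from corrected signal; CRC fit, curve class.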

[8] = biological target: Thioredoxin reductase 1, cytoplasmic (Rattus norvegicus) (UniProt O89049); experiment: qHTS Assay for Substrates of Mammalian Selenoprotein Thioredoxin Reductase 1 (TrxR1) (AID 488772);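 note: series mostly up to about 57 µM; a drop in NADPH fluorescence below the no-compound background marks a TrxR1 substrate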
Sequence of Thioredoxin reductase 1, cytoplasmic (Rattus norvegicus) (O89049 whole entry, looked up): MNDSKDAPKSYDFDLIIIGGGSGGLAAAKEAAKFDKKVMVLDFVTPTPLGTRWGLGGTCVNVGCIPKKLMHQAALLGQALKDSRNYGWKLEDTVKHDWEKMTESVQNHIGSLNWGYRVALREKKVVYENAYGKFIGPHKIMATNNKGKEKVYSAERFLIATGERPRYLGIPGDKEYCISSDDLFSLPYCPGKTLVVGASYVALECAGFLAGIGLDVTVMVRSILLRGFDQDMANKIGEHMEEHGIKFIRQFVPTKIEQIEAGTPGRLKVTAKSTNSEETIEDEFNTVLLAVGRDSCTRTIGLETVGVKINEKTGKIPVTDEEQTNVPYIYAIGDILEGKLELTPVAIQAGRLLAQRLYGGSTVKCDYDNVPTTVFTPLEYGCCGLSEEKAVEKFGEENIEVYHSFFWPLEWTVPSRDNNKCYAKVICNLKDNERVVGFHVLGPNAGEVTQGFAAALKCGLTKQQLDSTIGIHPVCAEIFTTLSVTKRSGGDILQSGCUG
Method in brief: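 In this dual-purpose format, potential substrates are identified from the first fluorescence read after selenite addition, not from the 8-minute delta. Rat enzyme is preincubated with NADPH and then with compound at ~22 deg C.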

[9] = biological target: Thioredoxin reductase 1, cytoplasmic (Rattus norvegicus) (UniProt O89049); experiment: qHTS Assay for Inhibitors of Mammalian Selenoprotein Thioredoxin Reductase 1 (TrxR1) (AID 488773); conditions: Potency: inhibition;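 note: drop in NADPH fluorescence over an 8 min run after selenite addition; series mostly up to about 57 µM; nearly all actives have a fitted effect of over 40% in size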
Method in brief: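 Inhibition is scored from the loss of NADPH fluorescence between first and last reads of an 8-min kinetic run. Selenite (400 uM) was the substrate, added after 15 min compound preincubation at room temperature.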

[10] = biological target: Flap endonuclease 1 (Homo sapiens) (UniProt P39748); experiment: qHTS Validation Assay for the Inhibitors of Human Flap endonuclease 1 (FEN1) (AID 488816); note: potency is the fitted concentration of half-maximal effect
Sequence of Flap endonuclease 1 (Homo sapiens) (P39748 whole entry, looked up): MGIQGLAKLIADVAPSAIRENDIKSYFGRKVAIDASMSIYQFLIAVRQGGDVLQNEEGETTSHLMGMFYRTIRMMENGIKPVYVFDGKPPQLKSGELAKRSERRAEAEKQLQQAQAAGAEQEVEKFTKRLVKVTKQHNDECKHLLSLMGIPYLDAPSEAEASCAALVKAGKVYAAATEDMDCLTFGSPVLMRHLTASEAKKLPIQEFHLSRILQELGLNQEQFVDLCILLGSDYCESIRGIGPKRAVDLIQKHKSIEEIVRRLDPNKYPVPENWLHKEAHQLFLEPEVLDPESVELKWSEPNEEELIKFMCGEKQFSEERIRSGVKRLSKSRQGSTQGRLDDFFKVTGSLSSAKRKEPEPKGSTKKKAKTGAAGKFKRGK
Method in brief: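 Steps: add FEN1 (10 nM reagent) or buffer only; pin compounds; hold 15 min at room temperature; start with substrate, 50 nM final; read at 0 and 15 min; correct, normalize and fit a four-parameter Hill curve.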

[11] = biological target: Methanococcus maripaludis chaperonin (MmCpn) (UniProt Q6LX38); experiment: High-Throughput Screening for Modulators of Cytosolic Chaperonin Activity: MmCpn Primary Screen (AID 488978);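 note: 50 nM MmCpn enzyme hydrolysing 30 µM ATP at 37 °C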
Sequence of Methanococcus maripaludis chaperonin (MmCpn) (Q6LX38 1-543): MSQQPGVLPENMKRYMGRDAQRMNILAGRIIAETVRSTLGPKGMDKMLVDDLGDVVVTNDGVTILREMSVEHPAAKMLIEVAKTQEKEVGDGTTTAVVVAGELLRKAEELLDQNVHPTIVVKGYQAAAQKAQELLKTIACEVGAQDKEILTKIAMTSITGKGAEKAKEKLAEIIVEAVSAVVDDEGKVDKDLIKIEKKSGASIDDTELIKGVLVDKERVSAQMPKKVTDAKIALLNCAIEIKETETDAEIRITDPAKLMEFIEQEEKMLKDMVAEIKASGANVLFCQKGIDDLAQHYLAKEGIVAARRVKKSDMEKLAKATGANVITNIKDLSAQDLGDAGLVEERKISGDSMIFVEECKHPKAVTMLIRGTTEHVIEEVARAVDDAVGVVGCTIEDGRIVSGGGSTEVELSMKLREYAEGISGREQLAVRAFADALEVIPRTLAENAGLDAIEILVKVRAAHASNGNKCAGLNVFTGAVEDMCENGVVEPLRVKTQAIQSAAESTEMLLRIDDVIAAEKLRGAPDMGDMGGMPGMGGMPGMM
Method in brief: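 MmCpn at 50 nM final was preincubated 5 min at RT with compound. ATP was then added at 30 uM final for 10 min at 37 C. ADP formed was detected by Transcreener HTRF (665/590 nm).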

[12] = biological target: Transient receptor potential cation channel subfamily V member 1 (Homo sapiens) (UniProt Q8NER1); experiment: HTS Assay for Compounds that Act as Enhancers of the Vanilloid Receptor 1 (AID 488979)
Sequence of Transient receptor potential cation channel subfamily V member 1 (Homo sapiens) (Q8NER1 whole entry, looked up): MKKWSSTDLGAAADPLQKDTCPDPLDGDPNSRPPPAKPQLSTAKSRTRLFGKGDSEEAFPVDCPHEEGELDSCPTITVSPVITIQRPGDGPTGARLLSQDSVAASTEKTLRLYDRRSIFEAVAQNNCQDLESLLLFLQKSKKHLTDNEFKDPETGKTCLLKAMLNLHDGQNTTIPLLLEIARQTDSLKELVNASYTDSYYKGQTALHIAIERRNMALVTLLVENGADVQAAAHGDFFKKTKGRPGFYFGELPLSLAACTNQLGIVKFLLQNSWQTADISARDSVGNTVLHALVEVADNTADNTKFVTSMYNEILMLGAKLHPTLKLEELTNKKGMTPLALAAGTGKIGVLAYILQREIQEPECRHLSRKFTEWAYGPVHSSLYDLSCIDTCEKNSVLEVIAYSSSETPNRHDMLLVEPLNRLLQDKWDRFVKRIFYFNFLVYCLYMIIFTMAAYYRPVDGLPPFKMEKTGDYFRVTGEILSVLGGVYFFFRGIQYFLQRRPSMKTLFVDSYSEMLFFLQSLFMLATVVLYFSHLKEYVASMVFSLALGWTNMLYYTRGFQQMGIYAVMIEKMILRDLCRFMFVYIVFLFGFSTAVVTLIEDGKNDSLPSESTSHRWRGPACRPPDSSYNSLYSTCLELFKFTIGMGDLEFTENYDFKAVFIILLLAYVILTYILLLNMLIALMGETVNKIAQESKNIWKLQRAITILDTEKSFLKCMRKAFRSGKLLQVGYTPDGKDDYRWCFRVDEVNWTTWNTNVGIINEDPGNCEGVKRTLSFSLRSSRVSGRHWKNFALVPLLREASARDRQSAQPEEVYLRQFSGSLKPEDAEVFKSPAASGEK
Method in brief: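 TRPV1-expressing cells loaded with Fluo-8 calcium dye; compounds added and calcium influx read kinetically for 3 min (agonist phase), then capsaicin at EC20 added and read 2 min more for enhancement. Fluorescence ex 480/em 520 nm.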

[13] = biological target: Thyrotropin receptor (Homo sapiens) (UniProt P16473); experiment: qHTS Assay for Antagonists of the Thyroid Stimulating Hormone Receptor (AID 488980); note: series mostly up to about 58 µM
Method in brief: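 TSHR-transfected HEK293 cells (2000/well) in HEPES-buffered HBSS with 70 uM RO 20-1724 were stimulated with 4 nM TSH (EC80, final) in the presence of compound. cAMP was measured by HTRF competition after lysis and 30 min at RT.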

[14] = biological target: D(1A) dopamine receptor (Homo sapiens) (UniProt P21728); experiment: HTS Assay for Allosteric Agonists of the Human D1 Dopamine Receptor: Primary Screen for Agonists (AID 488981)
Sequence of D(1A) dopamine receptor (Homo sapiens) (P21728 whole entry, looked up): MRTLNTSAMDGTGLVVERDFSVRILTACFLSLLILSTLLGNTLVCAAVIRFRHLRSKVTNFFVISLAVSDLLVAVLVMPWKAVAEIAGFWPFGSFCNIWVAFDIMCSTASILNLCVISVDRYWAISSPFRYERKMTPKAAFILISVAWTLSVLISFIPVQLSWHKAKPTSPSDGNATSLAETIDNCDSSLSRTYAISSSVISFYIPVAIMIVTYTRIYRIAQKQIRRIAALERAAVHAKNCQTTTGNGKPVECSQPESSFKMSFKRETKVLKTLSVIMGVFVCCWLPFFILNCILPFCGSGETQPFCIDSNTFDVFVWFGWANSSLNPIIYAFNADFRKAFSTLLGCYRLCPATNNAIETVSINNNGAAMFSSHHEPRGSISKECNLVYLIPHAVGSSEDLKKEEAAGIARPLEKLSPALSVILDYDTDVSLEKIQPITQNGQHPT
Method in brief: (§1)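 Tetracycline-induced HEK293 T-REx cells force-coupled to calcium signalling were incubated overnight at 30 C and dye-loaded at room temperature. Calcium flux over 180 s after compound addition flagged agonists; a further 180 s read after EC20 dopamine flagged potentiators.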

[15] = biological target: D(1A) dopamine receptor (Homo sapiens) (UniProt P21728); experiment: HTS Assay for Allosteric Agonists of the Human D1 Dopamine Receptor: Primary Screen for Potentiators (AID 488982)
Method in brief: as §1

[16] = Quantitative high throughput screen for delayed death inhibitors of the malarial parasite plastid, 96 hour incubation (AID 488745); note: nearly all actives have a fitted effect of over 70% in size; note: potency is the fitted concentration of half-maximal effect
Method in brief: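 Decreased firefly luciferase luminescence indicates inhibited growth of reporter-integrated P. falciparum after two generations (96 h, 37 C, 5% CO2). Infected erythrocytes at 0.1% parasitemia, 2% hematocrit, in Albumax-supplemented RPMI 1640.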

[17] = Quantitative high throughput screen for delayed death inhibitors of the malarial parasite plastid, 48 hour incubation (AID 488752); note: nearly all actives have a fitted effect of over 65% in size; note: potency is the fitted concentration of half-maximal effect
Method in brief: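 One-generation (48 h) growth assay: a decrease in luciferase signal from an integrated reporter in P. falciparum-infected red cells (0.1% parasitemia, 2% hematocrit) after compound exposure at 37 C indicates parasite inhibition.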

[18] = biological target: M-phase phosphoprotein 8 (Homo sapiens) (UniProt Q99549); experiment: qHTS Validation Assay for Inhibitors for MPP8 Chromodomain Interactions with Methylated Histone Tails (AID 488949); note: top concentration of the series differs between compounds; nearly all actives have a fitted effect of over 55% in size
Sequence of M-phase phosphoprotein 8 (Homo sapiens) (Q99549 whole entry, looked up): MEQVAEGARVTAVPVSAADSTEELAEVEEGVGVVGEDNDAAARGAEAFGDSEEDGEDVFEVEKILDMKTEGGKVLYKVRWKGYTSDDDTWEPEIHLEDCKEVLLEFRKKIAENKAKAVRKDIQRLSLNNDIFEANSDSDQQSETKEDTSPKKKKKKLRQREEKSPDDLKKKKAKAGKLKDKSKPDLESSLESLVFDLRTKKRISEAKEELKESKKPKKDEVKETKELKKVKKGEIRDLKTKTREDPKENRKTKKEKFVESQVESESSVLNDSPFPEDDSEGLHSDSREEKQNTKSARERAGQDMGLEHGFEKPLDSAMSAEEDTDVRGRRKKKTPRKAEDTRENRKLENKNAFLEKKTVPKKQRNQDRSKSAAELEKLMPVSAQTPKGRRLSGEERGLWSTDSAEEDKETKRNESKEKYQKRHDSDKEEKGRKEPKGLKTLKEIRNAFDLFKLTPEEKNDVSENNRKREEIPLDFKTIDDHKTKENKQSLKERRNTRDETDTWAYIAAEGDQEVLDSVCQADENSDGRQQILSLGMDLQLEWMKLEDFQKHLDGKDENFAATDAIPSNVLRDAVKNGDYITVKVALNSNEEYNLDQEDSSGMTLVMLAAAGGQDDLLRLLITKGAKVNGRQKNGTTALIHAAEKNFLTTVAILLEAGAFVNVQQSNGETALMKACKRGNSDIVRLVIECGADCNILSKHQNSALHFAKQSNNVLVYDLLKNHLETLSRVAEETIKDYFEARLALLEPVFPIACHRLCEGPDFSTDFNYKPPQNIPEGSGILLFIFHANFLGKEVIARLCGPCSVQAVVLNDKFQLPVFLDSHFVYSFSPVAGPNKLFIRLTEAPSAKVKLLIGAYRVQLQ
Method in brief: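 MPP8 (50 nM) was pre-bound to 50 nM biotinylated H3(1-18)K9me3 peptide in PBS pH 7.4 with 0.01% Tween-20. Compounds were then added for 30 min at room temperature, and complex disruption was read by AlphaScreen with streptavidin donor and nickel-chelate acceptor beads.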

[19] = biological target: ATP-dependent 6-phosphofructokinase (Trypanosoma brucei brucei) (UniProt O15648); experiment: qHTS Validation Assay to Find Inhibitors of T. brucei phosphofructokinase (AID 485368)
Method in brief: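 Luminescent ADP detection measures PFK turnover of fructose-6-phosphate (0.5 mM) with ATP (0.1 mM) at pH 8.0. Reaction runs 45 min at room temperature with 1.25 nM enzyme; inhibitors tested as titrations up to 57 uM.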

[20] = biological target: Chromobox protein homolog 1 (Homo sapiens) (UniProt P83916); experiment: qHTS Validation Assay for Inhibitors of HP1-beta Chromodomain Interactions with Methylated Histone Tails (AID 488953);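 note: loss of AlphaScreen luminescence from HP1-beta binding biotinylated H3K9me3 peptide; series mostly up to about 110 µM; nearly all actives have a fitted effect of over 50% in size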
Method in brief: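 AlphaScreen proximity signal from streptavidin donor and nickel chelate acceptor beads (final 10 ug/mL) after 30 min dark incubation. Compounds had 30 min at room temperature with preformed complex of 50 nM HP1-beta and 50 nM b-H3(1-18)K9me3 in PBS pH 7.4 with 0.01% Tween-20.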

| Structure (SMILES) | Potency [1] | Potency [2] | outcome [3] | Potency [4] | outcome [5] | Potency [6] | outcome [7] | outcome [8] | Potency [9] | Potency [10] | outcome [11] | outcome [12] | outcome [13] | outcome [14] | Potency [15] | Potency [16] | Potency [17] | Potency [18] | Potency [19] | Potency [20] |
| --- | --- | --- | --- | --- | --- | --- | --- | --- | --- | --- | --- | --- | --- | --- | --- | --- | --- | --- | --- | --- |
| Cc1c(OCC(F)(F)F)ccnc1CS(=O)c1nc2ccccc2[nH]1 (centres undefined) | inactive | inactive | inactive | inactive | inactive | inactive | inactive | inactive | inactive | inactive | inactive | inactive | inactive | inactive | inactive |  |  |  |  |  |
| Cc1nc2n(c(=O)c1CCN1CCC(c3noc4cc(F)ccc34)CC1)CCCC2 |  | inactive |  |  |  |  |  |  |  |  |  | inactive | inactive |  |  | inactive | inactive | inactive |  |  |
| CC(C)c1ccc2c(c1)c(SC(C)(C)C)c(CC(C)(C)C(=O)O)n2Cc1ccc(Cl)cc1 |  | 10 µM (active) |  | 21.2 µM (active) | inactive |  | inactive |  | inactive |  | inactive |  | inactive | inactive | inactive | 7.38 µM (active) | 13.1 µM (active) | inactive | inactive | inactive |
| O=c1ccc2ccc(O)c(O)c2o1 | inactive | inactive | inactive | inactive | inactive | inactive | inactive | inactive | inactive | 9.47 µM (active) | inactive | inactive | inactive | inactive |  | 14.7 µM (active) |  |  |  |  |
| O=C(CCc1ccc(O)cc1)c1c(O)cc(O)cc1O | inactive | inactive | inactive | inactive | inactive | inactive | inactive | inactive |  | inactive | inactive | inactive | inactive | inactive | inactive | inactive | inactive | inactive | inactive | inactive |
